# Source: PubChem BioAssay (NCI)
# Compounds without any hit were thinned out: in the full panel of roughly 79,000, 15% have a hit. Unmarked numbers belong to inactive results. Calls of active or inactive are those of the source. Rule as the data show it: active = growth inhibition above about 70%; inactive = the rest.
# Experiments:
# [1] = NCI Yeast Anticancer Drug Screen. Data for the rad52 strain (AID 147);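 also: 0% = growth of vehicle-treated control cultures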; settings: S. cerevisiae rad52 mutant growth inhibition, stronger effect = higher value
# Procedure, shortened: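 Compounds are applied to a genetically defined yeast strain lacking normal DNA damage repair, and inhibition of growth is expressed relative to cultures given vehicle only.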
# [2] = NCI Yeast Anticancer Drug Screen. Data for the wt1 strain (AID 149);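 also: 0% = growth of vehicle-treated wt1 cultures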; settings: S. cerevisiae wt1 strain (SPY 50644) growth inhibition, stronger effect = higher value
# Procedure, shortened: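 The wt1 strain was treated with compounds, and growth was compared with vehicle-treated cultures to give inhibition.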
# [3] = NCI Yeast Anticancer Drug Screen. Data for the mgt1 strain (AID 153); settings: S. cerevisiae mgt1 mutant growth inhibition, stronger effect = higher value
# Procedure, shortened: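 Strain: mgt1 yeast, one of a set carrying defined DNA damage repair or cell cycle control alterations. Compound-treated growth compared with vehicle.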
# [4] = NCI Yeast Anticancer Drug Screen. Data for the rad50 strain (AID 155);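 also: 0% = growth of vehicle-only cultures of the same strain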; settings: S. cerevisiae rad50 strain growth inhibition, stronger effect = higher value
# Procedure, shortened: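 Cells are treated with compound, grown, and their growth is then scored against vehicle-only cultures of the same repair-deficient yeast strain.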
# [5] = NCI Yeast Anticancer Drug Screen. Data for the mec2-1 strain (AID 157); settings: S. cerevisiae mec2-1 strain, stronger effect = higher value
# Procedure, shortened: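 Strain: mec2-1 (DNA repair/cell cycle alteration). Compound exposure, then growth measured; inhibition expressed relative to vehicle.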
# [6] = NCI Yeast Anticancer Drug Screen. Data for the rad14 strain (AID 159);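 also: 0% = growth of vehicle-treated control cultures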; settings: S. cerevisiae rad14 strain growth inhibition, stronger effect = higher value
# Procedure, shortened: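 Readout: yeast growth inhibition, referenced to vehicle-only cultures. Strain bears a defined alteration in DNA damage repair.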
# [7] = NCI Yeast Anticancer Drug Screen. Data for the sgs1 mgt1 strain (AID 161);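 also: 0% = growth of cultures given vehicle only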; settings: S. cerevisiae sgs1 mgt1 strain, stronger effect = higher value
# Procedure, shortened: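 Test agents were incubated with a DNA-repair-mutant yeast strain. Growth was then read and compared against vehicle-treated controls.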
# [8] = NCI Yeast Anticancer Drug Screen. Data for the CLN2oe strain (AID 163);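 also: 0% = growth of vehicle-only control cultures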; settings: S. cerevisiae CLN2oe strain, stronger effect = higher value
# Procedure, shortened: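 Growth of a genetically modified yeast strain is measured after compound exposure and compared with cultures given vehicle alone.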
# [9] = NCI Yeast Anticancer Drug Screen. Data for the cln2 rad14 strain (AID 165);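 also: 0% = growth equal to vehicle treated cultures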; settings: S. cerevisiae cln2 rad14 strain, stronger effect = higher value
# Procedure, shortened: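 Compounds are applied to the cln2 rad14 yeast strain, and growth is then compared with that of vehicle-treated cultures to give inhibition.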
# [10] = NCI Yeast Anticancer Drug Screen. Data for the bub3 strain (AID 167); settings: S. cerevisiae bub3 mutant strain, stronger effect = higher value
# Procedure, shortened: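 Part of a panel of yeast mutants defective in DNA damage repair or cell cycle regulation. Each strain is grown with compound, and inhibition is calculated relative to solvent-treated cultures.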
# [11] = NCI Yeast Anticancer Drug Screen. Data for the wt2 strain (AID 169);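 also: 0% = growth of vehicle-treated yeast cultures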; settings: S. cerevisiae wt2 strain growth inhibition, stronger effect = higher value
# Procedure, shortened: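 This strain belongs to a panel of yeast strains with defined genetic alterations in DNA damage repair or cell cycle control. Compounds are applied, and growth inhibition is measured against vehicle-treated cultures.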
# [12] = NCI Yeast Anticancer Drug Screen. Data for the mlh1 strain (AID 171);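 also: 0% = growth of vehicle-treated control cultures of the same strain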; settings: S. cerevisiae mlh1 strain growth inhibition, stronger effect = higher value
# Procedure, shortened: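 Growth of the mutant yeast strain after compound exposure, expressed as inhibition relative to vehicle-only controls.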
# [13] = NCI Yeast Anticancer Drug Screen. Data for the sgs1 strain (AID 173);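 also: 0% = growth of vehicle-only control cultures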; settings: S. cerevisiae sgs1 mutant, stronger effect = higher value
# Procedure, shortened: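 Growth of a yeast strain bearing a defined genetic alteration is measured after compound treatment. Inhibition is expressed relative to vehicle-only controls.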
# [14] = NCI Yeast Anticancer Drug Screen. Data for the mlh1 rad18 strain (AID 175); settings: S. cerevisiae mlh1 rad18 strain growth inhibition, stronger effect = higher value
# Procedure, shortened: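 Read-out is yeast growth inhibition, calculated against vehicle-only controls. The compound was applied to a strain engineered with DNA damage repair alterations.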
# [15] = NCI Yeast Anticancer Drug Screen. Data for the rad18 strain (AID 177); settings: S. cerevisiae rad18 mutant growth inhibition, stronger effect = higher value
# Procedure, shortened: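 Growth of the mutant yeast strain after compound exposure, normalised to vehicle-only cultures.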
# [16] = at 5.0 µM (retest, dose inferred, filed as 0.5)
# [17] = at 50.0 µM (retest, dose inferred, filed as 5.0)
compound,measurement,setting,value
CC(=O)c1cc2c(Cl)cc(Cl)cc2oc1=O,growth inhibition,[1]; at 1.2 µM,20%
same,growth inhibition,[1]; at 3.7 µM,19%
same,growth inhibition,[1]; at 11.0 µM,4%
same,growth inhibition,[1]; at 33.0 µM,9%
same,growth inhibition,[1]; at 100.0 µM,20%
same,growth inhibition,[2]; at 1.2 µM,-38%
same,growth inhibition,[2]; at 3.7 µM,-33%
same,growth inhibition,[2]; at 11.0 µM,-38%
same,growth inhibition,[2]; at 33.0 µM,-33%
same,growth inhibition,[2]; at 100.0 µM,-22%
same,growth inhibition,[3]; at 1.2 µM,9%
same,growth inhibition,[3]; at 3.7 µM,5%
same,growth inhibition,[3]; at 11.0 µM,-13%
same,growth inhibition,[3]; at 33.0 µM,-4%
same,growth inhibition,[3]; at 100.0 µM,6%
same,growth inhibition,[4]; at 1.2 µM,-24%
same,growth inhibition,[4]; at 3.7 µM,-17%
same,growth inhibition,[4]; [16],30%
same,growth inhibition,[4]; at 11.0 µM,-13%
same,growth inhibition,[4]; at 33.0 µM,-20%
same,growth inhibition,[4]; [17],83% (active)
same,growth inhibition,[4]; at 50.0 µM,-5.9%
same,growth inhibition,[4]; at 100.0 µM,-5%
same,growth inhibition,[5]; at 1.2 µM,8%
same,growth inhibition,[5]; at 3.7 µM,0%
same,growth inhibition,[5]; [16],77% (active)
same,growth inhibition,[5]; at 11.0 µM,-14%
same,growth inhibition,[5]; at 33.0 µM,3%
same,growth inhibition,[5]; [17],94% (active)
same,growth inhibition,[5]; at 50.0 µM,53.8%
same,growth inhibition,[5]; at 100.0 µM,-8%
same,growth inhibition,[6]; at 1.2 µM,-19%
same,growth inhibition,[6]; at 3.7 µM,-21%
same,growth inhibition,[6]; at 11.0 µM,-13%
same,growth inhibition,[6]; at 33.0 µM,-6%
same,growth inhibition,[6]; at 100.0 µM,14%
same,growth inhibition,[7]; [16],-8%
same,growth inhibition,[7]; [17],20%
same,growth inhibition,[8]; at 1.2 µM,-26%
same,growth inhibition,[8]; at 3.7 µM,-22%
same,growth inhibition,[8]; at 11.0 µM,-7%
same,growth inhibition,[8]; at 33.0 µM,-10%
same,growth inhibition,[8]; at 100.0 µM,-5%
same,growth inhibition,[9]; [16],64%
same,growth inhibition,[9]; [17],71% (active)
same,growth inhibition,[10]; at 1.2 µM,-21%
same,growth inhibition,[10]; at 3.7 µM,-17%
same,growth inhibition,[10]; [16],24%
same,growth inhibition,[10]; at 11.0 µM,-4%
same,growth inhibition,[10]; at 33.0 µM,-25%
same,growth inhibition,[10]; [17],46%
same,growth inhibition,[10]; at 100.0 µM,13%
same,growth inhibition,[11]; at 1.2 µM,-22%
same,growth inhibition,[11]; at 3.7 µM,-27%
same,growth inhibition,[11]; at 11.0 µM,-34%
same,growth inhibition,[11]; at 33.0 µM,-40%
same,growth inhibition,[11]; at 100.0 µM,-18%
same,growth inhibition,[12]; at 1.2 µM,-36%
same,growth inhibition,[12]; at 3.7 µM,-35%
same,growth inhibition,[12]; at 11.0 µM,-32%
same,growth inhibition,[12]; at 33.0 µM,-12%
same,growth inhibition,[12]; at 100.0 µM,-5%
same,growth inhibition,[13]; at 1.2 µM,-31%
same,growth inhibition,[13]; at 3.7 µM,-40%
same,growth inhibition,[13]; at 11.0 µM,-29%
same,growth inhibition,[13]; at 33.0 µM,-15%
same,growth inhibition,[13]; at 100.0 µM,-42%
same,growth inhibition,[14]; [16],35%
same,growth inhibition,[14]; [17],96% (active)
same,growth inhibition,[14]; at 50.0 µM,1.3%
same,growth inhibition,[15]; at 1.2 µM,10%
same,growth inhibition,[15]; at 3.7 µM,-3%
same,growth inhibition,[15]; at 11.0 µM,-11%
same,growth inhibition,[15]; at 33.0 µM,-11%
same,growth inhibition,[15]; at 100.0 µM,-6%
